Structures are written as SMILES. Records with an inconclusive call do not appear. Where a call stands in place of a potency, no number is given. Activity calls are given as the source filed them. Calls come from the whole dose curve; as a rule, active = well fitted inhibition curve with a large enough effect; inconclusive = small, poorly fitted or top-dose-only effect; inactive = flat fitted curve, though single readings scatter.

Chain of Calcium and integrin-binding protein 1 (Homo sapiens) (Q99828 whole entry, looked up): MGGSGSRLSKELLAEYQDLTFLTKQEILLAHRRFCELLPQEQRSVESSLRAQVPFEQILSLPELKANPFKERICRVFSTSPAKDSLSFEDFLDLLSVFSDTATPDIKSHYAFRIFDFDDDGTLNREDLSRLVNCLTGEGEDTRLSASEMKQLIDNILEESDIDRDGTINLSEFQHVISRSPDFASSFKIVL

The test has as its target Calcium and integrin-binding protein 1 (Homo sapiens) (UniProt Q99828). Nature of the test: Primary qHTS for Identification of Calcium Integrin Binding Protein 1 (CIB1) Competitor (AID 1508620).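 Note: GST tagged CIB1 binding a fluorescein labelled alphaIIb integrin peptide tracer; top concentration of the series differs between compounds.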 Particulars: CIB1-GST / FITC-alphaIIb peptide fluorescence polarization; series mostly up to 57.7 µM. An outline of the steps:
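Fluorescence polarization competition: CIB1-GST (1 uM final) preincubated with compound 15 min at room temperature, then FITC-labeled alphaIIb peptide (100 nM final) added for another 15 min. Polarization read at Ex 480/Em 540.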
(In general: In qHTS, concentration-response curves come from the screen itself.)
Take `CC(=O)O[C@@H]1C[C@]2(C)[C@@]3(CCC4[C@@]5(C)CC[C@H](O[C@@H]6O[C@H](C(=O)O)[C@@H](O)[C@H](O[C@@H]7O[C@H](CO)[C@H](O)[C@H](O)[C@H]7O[C@@H]7O[C@@H](C)[C@H](O)[C@@H](O)[C@H]7O[C@@H]7OC[C@](O)(CO)[C@H]7O)[C@H]6O[C@@H]6O[C@H](CO)[C@H](O)[C@H](O)[C@H]6O)C(C)(C)C5CC[C@]42C)O[C@@H](O)[C@]12C3CC(C)(C)[C@@H](OC(=O)/C=C/c1ccc(O)c(O)c1)[C@@H]2OC(=O)/C=C/c1ccccc1` (stereo not given in full): the activity change, negative = inhibition is 2.91% [at 12.4 µM] (inactive). Regarding `CCOC(=O)c1c(C)nn(-c2cccc([N+](=O)[O-])c2)c1C`, the Potency result is “inactive”.

As for `CC1(C)CCCC2(C)C(CO)C3CCC2C31` (stereo not given), the Potency result was “inactive”. Still for that read-out and setting: with `COC(=O)CC1(O)C(=O)Nc2ccccc21` (stereo not given) the entry was “inactive”; with `O=C1CC(c2ccc([N+](=O)[O-])cc2)=NN1c1ccccc1`, “inactive”; with `CC(C)(O)C1CCC2(C)C3C(O)C4C(C13)C42CO` (stereo not given), “inactive”.

Consider `COc1cc(C(=O)OC[C@H]2O[C@H](O[C@@]3(CO)O[C@@H](CO)[C@H](O)[C@H]3O)[C@H](O)[C@@H](O)[C@@H]2O)ccc1O`, for which the Potency result is “inactive”. With `CC1(C)O[C@]23C[C@H]1C[C@H](OC(=O)c1ccoc1)[C@]2(C)[C@@H](OC(=O)c1ccoc1)CCC3(C)O` (stereo not given in full), the Potency result is “inactive”. Consider `C=C1CCC[C@]2(C)C[C@]3(O)OC(=O)C(C)=C3C[C@@H]12`, for which the Potency result is “inactive”. Still for that read-out and setting: then `CC(C)(O)CNc1nc(Nc2ccnc(C(F)(F)F)c2)nc(-c2cccc(C(F)(F)F)n2)n1`, with “inactive”.

Values taken from PubChem BioAssay (NCATS).
